Compound activity: PubChem BioAssay, several laboratories
Hits are enriched below; roughly 2.6% of the tested compounds scored in any of these assays.
LGR2 antag = blocks bursicon-induced cAMP signaling via Drosophila LGR2. inhibition, % at 9.99 µM. AID 720647. HEK293 LGR2, CRE-luciferase, bursicon-stimulated, 4 h. actives 0.35% (n = 380,000);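 active means drop in luminescence signal, shown as inhibition above about 50% in the replicate tests, limit read from the data, passing the limit was not always enough; inconclusive means probably only some replicates passing the limit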;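 further: agonist challenge used bursicon conditioned medium at about half maximal strength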
TROY signal inh = blocks TROY-dependent signaling in reporter cells; Q293 LMP1-TROYcd NF-kB luciferase reporter, 4 h; inhibition, % at 10 µM; actives 0.98% (n = 360,000);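 active means compounds whose plate-normalised and pattern-corrected inhibition of the luciferase reporter signal at the single screening dose is 50% or more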
EBV LMP1 NFkB = reduces LMP1-driven NF-kappaB luciferase signal; inhibition, % at 12.5 µM; actives 0.69% (n = 350,000); LMP1-induced NF-kappaB luciferase reporter cells, luminescence; in the data active means inhibition above about 41%; inconclusive means no clear call, values can overlap the other calls;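 further: 0% = neutral control wells and 100% = reference inhibitor control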
EWS-Fli block = inhibitors of EWS/Fli oncoprotein transcriptional activity; A673 NR0B1-luciferase reporter, viability-normalised; inhibition, % at 12.6 µM; actives 0.67% (n = 350,000); AID 651661;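 active means mean inhibition of at least 50% after viability correction, with every replicate also passing that limit; inconclusive means mean reaches 50% but only one of two replicates passes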;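 further: firefly luciferase signal divided by Alamar Blue viability fluorescence both relative to DMSO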
TWEAK Fn14 block = inhibitors of TWEAK-Fn14 interaction signaling | TWEAK-stimulated Fn14 reporter cells, luciferase luminescence, 8 h | inhibition, % at 10 µM | actives 2% (n = 360,000) | AID 1159606; in the data active means inhibition above about 50%
* = called active by the depositor; ? = inconclusive; . = no result shown.

SMILES | LGR2 antag | TROY signal inh | EBV LMP1 NFkB | EWS-Fli block | TWEAK Fn14 block
Oc1ccc(C[C@H]2CNC(=S)N2CC2CCCN2C[C@H](Cc2ccc(O)cc2)N2C[C@H](Cc3ccccc3)N(CC3CCCCC3)C2=S)cc1 (stereo partly drawn) | 15.1 | -0.2 | 11.0 | 11.3 | 62.3*
CCCC(C)C(=O)N(Cc1ccccc1)c1ccccn1 (stereo not drawn) | . | -0.4 | -0.6 | . | 61.5*
CN1CCN(C(=O)c2cc3c(c(-c4cccc(-c5ccccc5F)c4)n2)[C@@H](CCO)N([S@](=O)C(C)(C)C)C3)CC1 | -8.9 | . | . | -10.0 | .
O=C(CC(F)(F)F)N1C[C@H]2[C@@H](c3ccccc31)[C@H](CO)N2CC1CCCCC1 | -10.2 | . | . | -4.7 | .
O=C(Nc1nc2ccccc2c(=O)s1)c1ccco1 | 14.2 | 5.2 | 10.1 | -1.8 | 54.4*
CC[C@]12c3[nH]c4ccccc4c3CCN1C(=O)C(CC(=O)NCC13CC4CC(CC(C4)C1)C3)C[C@@H]2C(=O)N1CCN(C(=O)c2ccco2)CC1 (stereo partly drawn) | -5.2 | 12.9 | -0.1 | -2.2 | 16.7
CCCc1nc2sc3c(c2c(=O)n1NC(=O)c1ccco1)CC(C)(C)OC3 | . | -36.7 | -5.5 | -3.6 | -7.3
O=C(CN1CCOCC1)N[C@H]1CC[C@@H](CCn2cc(C3CCCC3)nn2)O[C@@H]1CO | -1.1 | . | . | -1.5 | .
CN1c2ccc(-c3ccccc3F)cc2[C@@H]2[C@@H](CCN2C(=O)Cc2ccccn2)[C@@H]1CO | 1.6 | . | . | -10.3 | .
Cc1occc1-c1n[nH]c(=S)n1-c1ccccc1 | -2.8 | -8.8 | 3.0 | 14.2 | -4.2
CC1CC(C)(C)NC(=S)N1CCCC(=O)Nc1ccc(Cl)cc1 (stereo not drawn) | 20.8 | 3.1 | 0.5 | 9.2 | 29.4
Cc1ccc(NC(=O)CSc2nnc(-c3cccnc3)s2)cc1 | 3.2 | -6.4 | 3.2 | . | 3.1
C[C@H](O)C#Cc1ccc([C@H]2[C@@H](CO)N3CCCCN(CC4CC4)C[C@H]23)cc1 | -18.9 | . | . | -10.9 | .
Cn1ncc(Cl)c1C(=O)NC1CCCC1 | 10.3 | 14.9 | 52.8* | -1.6 | 2.1
COC(=O)c1cc(Cl)c(NC(=O)c2cc3ccccc3o2)cc1OC | . | . | -9.4 | . | 54.3*
CNc1ccccc1C(C)(C)c1cc(-c2ccc(F)cc2)no1 | 10.6 | 31.4 | 20.4 | . | 54.4*
COc1ccc(-c2nc3ccccc3s2)cc1O | . | 68.0* | 37.3 | . | 98.8*
Cc1ccc(NC(=O)C2CCN(S(=O)(=O)c3ccc4c(c3)NC(=O)C(C)S4)CC2)cc1Cl (stereo not drawn) | 28.5 | 46.8 | 40.3* | . | 63.2*
CCOC(=O)c1ccccc1NC(=O)c1cc2ccccc2o1 | 0.6 | -25.6 | -1.6 | -191.4 | -62.0
COc1ccc(Nc2cccccc2=O)cc1 | . | -44.1 | 1.9 | . | -8.8
COc1ccc(NC(=O)Nc2ccc3c(c2)CC(=O)N([C@@H](C)CO)C[C@H](C)[C@H](CN(C)Cc2ccc(Cl)c(Cl)c2)O3)cc1 | -1.3 | . | . | -10.6 | .
NC(=O)c1ccsc1NC(=O)c1ccc(N2CCCC2=O)cc1 | 71.9* | 8.9 | 23.4 | -28.9 | 43.2
COc1ccc(-c2nnc(SCc3nc4ccccc4c(=O)[nH]3)o2)cc1 | -0.2 | 56.0* | -14.6 | -22.9 | 51.0*
Cc1ccc(NC(=O)C(C)N2C(=O)c3ccccc3C2=O)cc1S(=O)(=O)N1CCOCC1 (stereo not drawn) | 11.7 | 63.6* | -2.3 | -9.4 | 17.4
C[C@H]1CN([C@@H](C)CO)C(=O)c2cccc(NS(C)(=O)=O)c2O[C@H]1CN(C)C(=O)Nc1ccc(C(F)(F)F)cc1 | -5.2 | . | . | 1.3 | .
SMILES | LGR2 antag | TROY signal inh | EBV LMP1 NFkB | EWS-Fli block | TWEAK Fn14 block
CSc1ccc(/C=N/NC(=O)c2sccc2C)cc1 | . | -40.9 | -58.5 | -58.8 | 55.0*
CO[C@H]1CC[C@@H]2CCN(C)C(=O)[C@H](C)[C@@H](OC)CN(C)C(=O)c3cccc(C#N)c3OC[C@@H]1O2 | -5.1 | . | . | -2.1 | .
FC(F)(F)c1cccc(NC(=S)NCc2ccc(Cl)cc2)c1 | -9.4 | 59.6* | -3.9 | . | 56.6*
COC(=O)C1=CN(c2ccc(F)cc2)C(N)=C(C#N)C1c1ccc(-c2ccccc2)cc1 (stereo not drawn) | 7.3 | . | . | 2.5 | .
COc1ccc(-c2ccc([C@@H]3[C@H](C#N)N(C(=O)C4CCCC4)[C@H]3CO)cc2)cc1 | 10.0 | . | . | 3.3 | .
CCc1c(C)c2ccc(O)c(CN(C)C)c2oc1=O | . | -16.4 | 2.5 | . | -16.0
COC(=O)C1=CN(c2ccc(OC)cc2OC)C(N)=C(C#N)C1c1cccc([N+](=O)[O-])c1 (stereo not drawn) | -11.8 | . | . | 56.7* | .
COc1ccc(OC)c(NC(=O)COc2coc(CN3CCc4ccccc43)cc2=O)c1 | -0.5 | 8.9 | 49.9* | 5.5 | 12.3
C[C@@H]1CN([C@@H](C)CO)S(=O)(=O)c2ccc(C#C[C@@H](C)O)cc2O[C@H]1CN(C)C(=O)CC1CC1 | -9.2 | . | . | 1.0 | .
O=[N+]([O-])c1ccc(O)c(/C=N/Nc2nc3ccccc3[nH]2)c1 | -33.1 | -40.2 | 28.4 | -12.2 | 19.6
COc1cc(/C=C/C(=O)c2ccc(O)cc2)ccc1OCC#N | . | -0.6 | -1.5 | 27.4 | 70.8*
O=S(=O)(Nc1c(O)ccc2ccccc12)c1ccc(F)cc1 | . | 53.8* | -0.8 | -222.0 | 44.2
O=C1CCC(C(=O)N2CCC(O)CC2)CN1CCc1ccc(Cl)cc1 (stereo not drawn) | 6.7 | 5.2 | -2.6 | 3.0 | 0.7
CC1C/C(=C/c2ccncc2)C(=O)/C(=C/c2ccncc2)C1 (stereo not drawn) | 103.1* | 66.2* | 92.1* | 78.0* | 99.8*
CCCCNC(=O)C1(C)CCN1C(=O)c1cc(-c2cccs2)oc1C (stereo not drawn) | ? | 37.2 | . | 20.8 | 78.5*
COc1ccc2sc(-c3ccccc3OC)c(-c3ccc(OC)nc3)c2c1 | -9.4 | -26.9 | -10.4 | -52.9 | -5.7
NC1=NC[C@H](c2ccccc2)N1CCc1cc(C(F)(F)F)cc(C(F)(F)F)c1 | 15.9 | -14.0 | -9.2 | 61.3* | 12.1
Cc1ccc(OCC(=O)c2cc(C)n(Cc3cccs3)c2C)c([N+](=O)[O-])n1 | 11.3 | -11.2 | 34.6 | 53.3* | 2.9
O=C(Nc1ccc(NC(=O)C2CC2)nc1)c1ccccn1 | . | 13.5 | 5.1 | . | 61.5*
CC(=O)c1ccc(NC(=O)Nc2ccncc2)cc1 | -11.7 | 5.3 | -6.6 | -2.0 | 57.6*
